High-throughput results as filed in PubChem.
A selection: hits, their analogues and other compounds. The true share with any hit is near 8.7%.
Cav3 T inh: human Cav3.2 channel inhibition, primary screen | O95180 | Cav3.2-expressing cells, Fluo-4 calcium fluorescence FDSS; stronger effect = lower value | B-score at 10 µM | 100,000 tested, 4% active | AID 449739;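 active means single-dose well whose peak fluorescence ratio is a statistical outlier from its plate by either plate-standardised score or position-corrected B-score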
Smad3 FoxH1 inh: blocks human Smad3 binding to FoxH1 peptide. 88,000 tested, 0.29% active. inhibition, % at 25 µM. P84022. TR-FRET Smad3/Dy647-FoxH1 peptide binding, europium anti-His;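 active means compounds that reduce the energy-transfer binding signal between the protein and its labelled peptide by more than half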;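 further: 0% = Smad3 plus labelled peptide maximal FRET and 100% = peptide-only background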
hDAT+cocaine: human DAT dopamine uptake with cocaine, either direction; Q01959; B-score at 10 µM; 110,000 tested, 1.3% active; LLC-PK1 hDAT cells, [14C]-dopamine uptake with cocaine IC80; actives deviate in either direction;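 active means Z score or B-score, a plate-position-corrected score, falls beyond the plate's 99.7% confidence bounds, in either direction; inactive means both scores lie inside the 99.7% bounds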;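 further: scored against the spread of the other compound wells on the same plate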
PostGolgi ctrl: inhibits growth of the yeast control strain; 98,000 tested, 5% active; efflux-deficient yeast background strain, growth absorbance A615, 16 h; inhibition, % at 10 µM
TNAP act mid DEA: activates human TNAP at intermediate phosphate acceptor concentration | AID 813 | activation factor at 20 µM | purified TNAP, CDP-star luminescence, 100 mM DEA, 30 min; stronger effect = higher value; scale: 0 levamisole-inhibited, 1 vehicle-only enzyme | 64,000 tested, under 10 active | P05186;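 active means activation factor of at least 2 at 20 µM, relative to controls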
Target sequence (P05186 whole entry, looked up): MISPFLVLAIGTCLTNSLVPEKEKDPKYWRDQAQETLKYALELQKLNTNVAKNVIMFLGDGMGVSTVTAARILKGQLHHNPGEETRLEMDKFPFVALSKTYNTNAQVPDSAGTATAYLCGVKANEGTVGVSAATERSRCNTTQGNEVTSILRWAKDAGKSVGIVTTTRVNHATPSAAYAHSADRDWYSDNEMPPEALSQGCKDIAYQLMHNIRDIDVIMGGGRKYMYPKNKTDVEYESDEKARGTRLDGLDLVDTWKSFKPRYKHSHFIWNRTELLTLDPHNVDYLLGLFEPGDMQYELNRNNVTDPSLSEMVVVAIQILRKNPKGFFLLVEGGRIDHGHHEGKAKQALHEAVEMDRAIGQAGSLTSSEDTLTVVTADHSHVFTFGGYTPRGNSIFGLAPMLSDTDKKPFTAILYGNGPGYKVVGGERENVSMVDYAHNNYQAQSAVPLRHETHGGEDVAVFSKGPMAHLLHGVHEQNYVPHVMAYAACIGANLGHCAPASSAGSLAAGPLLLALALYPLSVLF
PostGolgi yeast: growth inhibition of a yeast mutant, post-Golgi transport screen. AID 739. inhibition, % at 10 µM. 98,000 tested, 0.9% active. post-Golgi transport phenotypic cell assay;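 further: yeast cells grown in 1536-well plates; yeast grown about 18 h at 30C before absorbance read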
Starred values were filed as active, the others as inactive; . = not tested or not shown. Unless noted, no stated cut-off is given here; in the data, active means inhibition above about 30%; inactive means the rest.

SMILES | Cav3 T inh | Smad3 FoxH1 inh | hDAT+cocaine | PostGolgi ctrl | TNAP act mid DEA | PostGolgi yeast
Cc1sc2ncnc(Nc3ccccc3)c2c1C | -1.1 | 5.7 | -1.46 | 33.1* | . | 3.4
Cc1cccc(Nc2ccccc2C(=O)OCC(=O)NCc2ccco2)c1C | -0.77 | . | -0.65 | 16.6 | . | 1.8
COc1ccc(N2CCN(C(=O)CC(NC(N)=O)c3cccc(Oc4ccccc4)c3)CC2)cc1 (configuration not stated) | -5.52* | 1.8 | 0.0847 | 12.8 | 0.9 | 10.2
CC12CCC(C(=O)N(Cc3ccccc3)Cc3ccccc3)(OC1=O)C2(C)C (configuration not stated) | -4.44 | -0.6 | -1.27 | 38.1* | . | -2.7
COCC(=O)Nc1nnc(SCC(=O)NCc2cccs2)s1 | -0.04 | 10.1 | -0.828 | 7.7 | 0.9 | 0.0
O=C(CSc1nc(Nc2ccccc2)nc(N2CCOCC2)n1)N1CCc2ccccc21 | 0.444 | 1.9 | -1.09 | 53.6* | 0.9 | -2.5
O=C(O)C1CC(=O)N(C2CCCCCC2)C1 (configuration not stated) | -0.0443 | -8.5 | 0.48 | 2.7 | 0.9 | 1.4
O=C(O)c1cc(C2CC2)nc2ccccc12 | -2.14 | . | -0.708 | . | . | .
COC(=O)c1cc(-c2ccc(Br)cc2)on1 | . | -11.3 | . | 2.3 | 0.9 | -16.3
COc1ccc(-c2[nH]ncc2/C=N\NS(=O)(=O)c2ccc(Cl)cc2)cc1 | -1.97 | . | 0.176 | 30.6* | . | 1.3
O=C(Nc1ccc(F)cc1)NC1(C(=O)NCc2ccc3c(c2)OCO3)CCCCC1 | 0.168 | -3.6 | -0.898 | . | . | .
Cc1ccc(C)c(NS(=O)(=O)c2cc(C(N)=O)ccc2C)c1 | -0.0101 | -28.2 | -0.829 | -3.4 | 0.9 | -2.9
COC(=O)c1ccccc1NC(=O)c1sc(=S)n(C)c1N | 0.0109 | 4.8 | 5.98* | 36.0* | 0.8 | -8.5
O=C(CN1CCN(c2ccc(Cl)cc2)CC1)Nc1ccc(F)cc1 | -4.5* | -2.5 | 0.219 | 15.7 | 1 | -5.1
O=C(N/N=C/c1cccc(Cl)c1Cl)Nc1ccccc1 | -3.58 | . | 0.164 | 36.2* | . | -3.5
CC1Cc2ccccc2N1C(=O)CSc1ccccc1 (configuration not stated) | -1.21 | . | 1.03 | 9.8 | . | -2.0
CCOc1ccccc1Cn1c(=O)oc2ccc(C)cc21 | -4.66* | . | 0.248 | . | . | .
OC[C@@H](O)[C@@H](O[C@@H]1O[C@H](CO)[C@H](O)[C@H](O)[C@H]1O)[C@H](O)[C@@H](O)CO | . | . | 0.546 | . | . | .
Cc1ccc(C)c(N2CCN(C(c3ccncc3)c3nnnn3Cc3ccccc3)CC2)c1 (configuration not stated) | -1.66 | 10.7 | 0.213 | 6.8 | 0.9 | 7.3
CN1/C(=C\C=Nc2ccc3ccccc3c2)C(C)(C)c2ccccc21 | -9.43* | . | 1.2 | 20.3 | . | 10.6
O=C(O)C1CC=CCC1C(=O)N1CCN(c2nc(-c3ccccc3Cl)c3cc(Br)ccc3n2)CC1 (configuration not stated) | . | 18.6 | . | . | . | .
Cc1csc(NC(=O)CSc2nnc(Cc3cccn3C)n2-c2ccc(F)cc2)n1 | -5.78* | -11.9 | -0.189 | 29.7 | 0.8 | -1.8
Cc1ccc(S(=O)(=O)C2(C(=O)N3CCN(C4CCCCC4)CC3)CC2)cc1 | -5.19* | . | -0.921 | 11.9 | 1 | 3.6
S=C(c1ccc(-c2cc(Cl)ccc2Cl)o1)N1CCOCC1 | -1.99 | 7.3 | 0.893 | 21.5 | 0.9 | -5.0
CC1CN(C(=O)c2ccccc2C(=O)c2ncc[nH]2)CC(C)O1 (configuration not stated) | 0.778 | 6.3 | -0.8 | -6.9 | 1 | 11.6
SMILES | Cav3 T inh | Smad3 FoxH1 inh | hDAT+cocaine | PostGolgi ctrl | TNAP act mid DEA | PostGolgi yeast
COc1cc2nc(SCC(=O)NC3CC3)n(CCC3=CCCCC3)c(=O)c2cc1OC | . | -0.8 | . | . | 0.9 | .
Cc1cc(C)c(C#N)c(SCC2COc3ccccc3O2)n1 (configuration not stated) | -4.73 | . | -0.202 | 20.9 | 0.8 | 5.4
C=CCOC(=O)c1ccc(-n2cncn2)nc1 | -0.0521 | -0.4 | -0.181 | 6.6 | . | -1.6
Cc1nn(Cc2c(F)c(F)c(F)c(F)c2F)c(C)c1NC(=O)c1cccc(COc2ccc(Cl)cc2)c1 | -5.29* | . | -0.453 | 5.2 | . | 1.9
CCCCNC(=O)c1sc(=S)n2c1[nH]c(=O)c1ccccc12 | -3.13 | 9.9 | -0.302 | 44.5* | 0.9 | 5.6
c1cncc(-c2nc(NCc3ccco3)c3ccccc3n2)c1 | 0.834 | 3.2 | -0.031 | 57.0* | 0.9 | -4.5
Cc1ccc(S(=O)(=O)Oc2ccc(C)cc2/C=N/N=C2\NC(=O)C(C)S2)cc1 (configuration not stated) | -2.55 | 5.7 | 2.57 | 28.2 | . | 0.3
Cc1noc(C)c1S(=O)(=O)N1CCN(C(c2ccccc2)c2ccc(Cl)cc2)CC1 (configuration not stated) | -3.24 | -4.2 | -0.00144 | -3.1 | 0.9 | -3.7
Cc1cc(OCCOCCNC(C)C)cc(C)c1Cl | . | 0.8 | . | 7.7 | . | -2.7
CCN(CC)c1ccc(NC(=O)CN2CCN(c3nc(C)cc(C)n3)CC2)cc1 | -4.21* | 1.9 | -0.105 | 26.4 | 0.9 | 19.2
O/N=C/c1cc(Br)cc(Br)c1OCc1ccccc1 | -0.479 | . | -0.349 | 58.1* | . | 2.6
CC1Cc2ccccc2N1C(=O)CSc1nnc(CNc2ccccc2)o1 (configuration not stated) | 0.852 | 5.3 | 0.545 | 36.9* | 0.9 | -0.3
COc1ccc(OC)c(NC(=O)CS(=O)(=O)c2ccccc2)c1 | 0.153 | 4.1 | -0.323 | 5.8 | 0.9 | 0.9
Nn1c(COc2ccccc2)nc2ccccc2c1=O | 0.561 | 1.1 | 1.13 | 3.8 | 1 | 17.6
O=C1c2ccccc2S(=O)(=O)N1Cc1cc(=O)n2ccsc2n1 | -0.336 | 3.9 | 0.403 | 9.2 | 0.9 | -1.2
CCCS(=O)(=O)c1cn2cccc(N)c2c1S(=O)(=O)CCC | 0.161 | -6.0 | 0.305 | 31.3* | 0.9 | -0.6
Cc1cc(C)n2nc(-c3sccc3-n3c(C)ccc3C)cc2n1 | 0.112 | . | 1.04 | 22.0 | . | 3.2
CCCCCOC(=O)C1=C(C)Nc2ncnn2C1c1cccs1 (configuration not stated) | -0.722 | 22.5 | -0.0327 | 17.6 | . | -0.5
COc1ccccc1C(=O)N/C(=C\c1ccc(Br)cc1)C(=O)NCCO | 0.457 | . | 0.301 | -1.9 | . | 1.0
c1ccc(-c2n[nH]nc2-c2ccccc2)cc1 | 0.34 | 1.5 | 0.938 | 30.0* | 0.9 | 23.1
COc1ccc(NC(=O)Cn2nnc(C(=O)NCc3ccccc3OC)c2N)cc1Cl | -0.0528 | . | 0.0241 | -2.4 | 0.9 | -0.2
CCCCN(CCCC)C(=O)/C=C/c1cccc([N+](=O)[O-])c1 | -5.98* | . | -0.0081 | 9.4 | . | -4.6
CCOc1ccccc1-n1c(COc2ccc(C)cc2)nnc1SCC(N)=O | 0.00785 | -1.8 | . | 1.7 | 1 | -6.9
Cc1snc(S(=O)(=O)/C(C#N)=N/Nc2cccc(C(F)(F)F)c2)c1C#N | -6.24* | 6.9 | -0.712 | 8.2 | . | -0.5
